In the library only some 2.1% were active in any assay of this set; here they are far more common.
Abeta rescue: A-beta toxicity reversal in yeast. yeast expressing A-beta42, growth rescue, OD600, 48 h; response scale: 0% DMSO, 100% iron-clioquinol control. Potency, µM (titrated, usually from 46.1 µM), most hits filed as activators. 410,000 compounds, 0.063% hits. AID 1347071; note: nearly all actives have a fitted effect of over 55% in size
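Yeast A-beta toxicity model in growth medium with pinned compounds, 48 h at 30 C; growth read as absorbance at 600 nm. Normalized to FeCl3/clioquinol equimolar mix (positive) and DMSO (negative).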
TDP-43 yeast inh: TDP-43 toxicity inhibition in yeast; TDP-43 expressing yeast growth rescue, BacTiter-Glo, 24 h; Potency, µM (doses to about 46.1 µM), for the others: at the highest dose growth rescue (activation), usual class: activators; 410,000 compounds, 1.8% hits; note: % of control where 0% means no effect; nearly all actives have a fitted effect of over 50% in size
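Yeast expressing TDP-43 (pregrown in raffinose, seeded at OD600=0.02 in galactose medium) exposed to compounds 24 hr at 30 deg C. Growth read by BacTiter-Glo luminescence; rescue of toxicity appears as increased signal.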
aSyn rescue: alpha-synuclein toxicity inhibition in yeast | Yeast expressing alpha-synuclein, growth rescue, BacTiter-Glo, 24 h | Potency, µM (highest dose often 46.1 µM), without a hit: at the highest dose growth rescue (activation), hits mostly activators | 370,000 compounds, 0.14% hits; note: % of control where 0% means no effect; nearly all actives have a fitted effect of over 65% in size
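Readout is rescue of growth in alpha-synuclein-expressing yeast, so inhibitors of toxicity appear as activators. Growth after 24 hr at 30 deg C in galactose medium is quantified by luminescence.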
FUS suppressor: rescues growth of FUS-expressing yeast; S. cerevisiae FUS-expressing, growth rescue, OD600, 24 h; Potency, µM (highest dose often 76.6 µM), actives largely listed as activators; 390,000 compounds, 0.24% hits; AID 1347120;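 note: plate controls were DMSO vehicle for no effect and reference control for full effect; nearly all actives have a fitted effect of over 55% in size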
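Compound concentration series was pinned onto galactose-induced FUS-expressing yeast seeded at OD 0.005. Plates sat 24hr at 30C; absorbance at 600 nm gave growth. DMSO served as background control.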
* hit, by the source's call; ! = not active in a repeat; [ ] = remark or other dose. Calls come from the whole dose curve; as a rule, active = well fitted curve in the direction sought with a large enough effect; inconclusive = small, poorly fitted or top-dose-only effect, or another doubt; inactive = no such curve, though single readings can be large; an effect the other way counts as inactive or inconclusive. Potency is the fitted concentration of half-maximal effect.

Results for COc1cc(OC)c(NC(=O)CCCn2nc(C)c3sc4ccccc4c3c2=O)cc1Cl ?
Abeta rescue: inactive; TDP-43 yeast inh: 23%; FUS suppressor: inactive

How did Cc1nn(C(C)C(=O)N2CCN(c3ccccn3)CC2)c(=O)c2cc3occc3n12 (stereo not given) do in these assays?
Abeta rescue: inactive; TDP-43 yeast inh: 3%; aSyn rescue: -3%; FUS suppressor: inactive

Results for COc1ccc(CNC(=S)N/N=C(/C)c2ccccc2)cc1 ?
Abeta rescue: inconclusive; TDP-43 yeast inh: 18µM*; aSyn rescue: -19%; FUS suppressor: inactive

How did COc1ccc(-c2csc(N3CCSCC3)n2)cc1 do in these assays?
Abeta rescue: inactive; TDP-43 yeast inh: 9%; aSyn rescue: -4%; FUS suppressor: inactive

What do the screens show for `Cc1ccc2c(c1)nnn2C1CCN(C(=O)C2CCCCC2)CC1`?
Abeta rescue: inactive; TDP-43 yeast inh: 20µM*; aSyn rescue: 4%; FUS suppressor: inactive

What do the screens show for `O=C(CS(=O)(=O)c1cccc2nsnc12)Nc1ccccc1`?
Abeta rescue: inactive; TDP-43 yeast inh: 0%; aSyn rescue: 3%; FUS suppressor: inactive

What do the screens show for `Cc1ccc(C(=O)N(C)[C@H]2C[C@H]3c4[nH]c5c(-c6ccc7c(c6)OCO7)cccc5c4CCN3C[C@H]2[C@H](C)O)cc1`?
FUS suppressor: inactive

Results for CC(C)CC(c1nnnn1Cc1cccs1)N1CCN(c2nc3ccccc3s2)CC1 (stereo not given) ?
Abeta rescue: inactive; TDP-43 yeast inh: inconclusive; aSyn rescue: 27%; FUS suppressor: inactive

Results for Cc1cc(SCC(=O)NC(=O)c2cccn2C)nc2ccccc12 ?
Abeta rescue: inconclusive; TDP-43 yeast inh: 20µM*; aSyn rescue: 1%; FUS suppressor: inactive

Results for Brc1ccc(-c2nc3ccc(Br)cn3c2Cc2ccccc2)cc1 ?
Abeta rescue: inactive; TDP-43 yeast inh: 22%; aSyn rescue: 6%; FUS suppressor: inactive

What do the screens show for `O=C(c1ccc(N2CCCC2=O)cc1)N1CCN(c2ccccc2O)CC1`?
Abeta rescue: inactive; TDP-43 yeast inh: 9%; aSyn rescue: -1%; FUS suppressor: inactive

Results for CCCc1cc(=O)oc2cc(OCc3ccc(C(=O)O)cc3)ccc12 ?
Abeta rescue: inactive; TDP-43 yeast inh: 2.5µM*; aSyn rescue: 3%; FUS suppressor: inactive

Results for CCOc1ccccc1/C=N/OCC(=O)NCc1ccc(F)cc1 ?
Abeta rescue: inactive; TDP-43 yeast inh: 22µM*; aSyn rescue: 2%; FUS suppressor: inactive

Results for CCc1cccc(CC)c1NC(=S)Nc1ccccc1 ?
Abeta rescue: 14µM*; TDP-43 yeast inh: -25%[0.397 µM]; aSyn rescue: -3%; FUS suppressor: inactive

Results for Cc1ccc(OCC(=O)NNC(=O)c2ccc(NC(=O)C3CC3)cc2)c(C)c1 ?
Abeta rescue: inactive; TDP-43 yeast inh: 11%; aSyn rescue: 0%; FUS suppressor: inactive

How did CN1c2ccsc2C(O)=C(C(=S)Nc2ccccc2)S1(=O)=O do in these assays?
Abeta rescue: inactive; TDP-43 yeast inh: inconclusive; aSyn rescue: 12%; FUS suppressor: inactive

Results for CC(=O)C(=Cc1cn(-c2ccccc2)nc1-c1ccccc1)C(C)=O ?
Abeta rescue: inactive; TDP-43 yeast inh: 14µM*; aSyn rescue: 4%; FUS suppressor: inactive

Results for Cc1ccc(C(=O)NC(=S)NNC(=O)COc2ccc([N+](=O)[O-])cc2)cc1 ?
Abeta rescue: inconclusive; TDP-43 yeast inh: 20µM*; aSyn rescue: 12%; FUS suppressor: inactive

Results for Cc1ccc(SCc2nc(-c3ccc(C(=O)NCC(C)c4ccccc4)cc3)oc2C)cc1 (stereo not given) ?
Abeta rescue: inactive; TDP-43 yeast inh: -2%; FUS suppressor: inactive

How did CCCCN1CCN(C(=O)C2CCCN(C(=O)c3ccc4c(c3)NC(=O)CS4)C2)CC1 (stereo not given) do in these assays?
FUS suppressor: inactive

Results for CCNC(=O)O/N=C1\CCCCC1c1ccc([N+](=O)[O-])cc1[N+](=O)[O-] (stereo not given) ?
Abeta rescue: inactive; TDP-43 yeast inh: 14µM*; aSyn rescue: -5%; FUS suppressor: inactive

Results for O=[N+]([O-])c1cccc(C(=S)N2CCN(c3ccccc3)CC2)c1 ?
Abeta rescue: inactive; TDP-43 yeast inh: 13µM*; aSyn rescue: 10%

Results for Cc1ccc(CNC(=O)c2sc3nc4n(c(=O)c3c2C)CCCC4)cc1 ?
Abeta rescue: inactive; TDP-43 yeast inh: 13µM*; FUS suppressor: inactive

Results for CC(=O)N1CC(c2ccccc2)C(c2ccc(Cl)cc2)=N1 (stereo not given) ?
Abeta rescue: inactive; TDP-43 yeast inh: 11µM*; aSyn rescue: 11%

Results for Brc1ccc(Nc2c3c(nc4nncn24)CCC3)cc1 ?
Abeta rescue: inactive; TDP-43 yeast inh: 13µM*; FUS suppressor: inactive

Results for Cc1nc2cc(-c3ccc(Cl)cc3)nn2c(C)c1CCC(=O)NC(C)c1ccc2c(c1)OCCO2 (stereo not given) ?
Abeta rescue: inactive; TDP-43 yeast inh: 28µM*; aSyn rescue: 12%; FUS suppressor: inactive

How did COc1ccccc1NC(=O)CCSc1nnc(-c2ccco2)o1 do in these assays?
Abeta rescue: inactive; TDP-43 yeast inh: -5%; aSyn rescue: -3%; FUS suppressor: inactive

How did COc1cnn(C(C)(C)C)c(=O)c1Cl do in these assays?
Abeta rescue: inactive; TDP-43 yeast inh: -16%; aSyn rescue: 0%; FUS suppressor: inactive

How did CCOC(=O)[C@@H]1[C@H]2COc3ccccc3[C@H]2N2C(=O)N(c3ccc(Cl)cc3)C(=O)[C@]12C do in these assays?
Abeta rescue: inactive; TDP-43 yeast inh: 35µM*; aSyn rescue: -6%; FUS suppressor: inconclusive

Results for COc1cc(NC(=S)Nc2ccccn2)cc(OC)c1 ?
Abeta rescue: inactive; TDP-43 yeast inh: 10µM*; aSyn rescue: 1%; FUS suppressor: inactive

How did NS(=O)(=O)c1ccc(N=Nc2ccc(O)c3ncccc23)cc1 do in these assays?
Abeta rescue: inactive; TDP-43 yeast inh: inconclusive; aSyn rescue: -22%; FUS suppressor: inactive

What do the screens show for `Cc1cccc(C)c1NC(=O)[C@@H]1CC(=O)O[C@@H]1c1ccccc1`?
FUS suppressor: inactive

Results for O=C(/C=C/c1ccc(Br)cc1)NC(=S)NNC(=O)c1ccco1 ?
Abeta rescue: inactive; TDP-43 yeast inh: 5.6µM*; aSyn rescue: 22µM*; FUS suppressor: inactive

How did Cc1ccccc1Oc1ncnc2sccc12 do in these assays?
Abeta rescue: inactive; TDP-43 yeast inh: 11µM*; aSyn rescue: -16%; FUS suppressor: inactive

Bioassay records deposited in PubChem BioAssay by National Center for Advancing Translational Sciences (NCATS).
